# This is a sample that favours compounds with a hit; in the whole collection about 19% have one here.
# Pf growth 96h: P. falciparum growth inhibition at 96 hour, primary screen for plastid delayed-death inhibitors | P. falciparum luciferase reporter growth, 96 h | Potency, µM (doses to about 28.7 µM), for the others: at the top dose activity change, negative = inhibition, usual class: inhibitors | 6.9% of 320,000 active; also: potency is read from the fitted curve at half-maximal effect; % is scaled to controls: 0 for no effect and ±100 for the full control effect
#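 Luminescence readout: decreased luciferase signal marks inhibited growth of reporter-expressing P. falciparum in infected red cells (2% hematocrit, 0.05% parasitemia final), exposed to compound two generations (96 h, 37 C, 5% CO2).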
# Shiga inhibitor: blocks Shiga toxin action in Vero cells | Vero cells, Shiga toxin protein synthesis inhibition reporter | inhibition, % at 38.7 µM | 9.2% of 290,000 active; in the data active = inhibition mostly above about 28%, no sharp cut-off; inactive = mostly below about 43%; also: 0% is about no effect
# MARV entry inh: Marburg virus entry inhibition; 1.8% of 300,000 active; Marburg virus pseudotyped entry inhibition, cell reporter; Potency, µM (doses to about 37.8 µM), for inactives: top-dose activity change, negative = inhibition, most hits filed as inhibitors; calls by dose curve; tested in HEK293 cells; also: potency is read from the fitted curve at half-maximal effect; % is scaled to controls: 0 for no effect and ±100 for the full control effect
# Pf growth 48h: inhibits P. falciparum growth in the first generation, 48 h; P. falciparum luciferase growth in erythrocytes, 48 h; AID 504832; Potency, µM (highest dose often 28.7 µM), without a hit: top-dose activity change, negative = inhibition, actives largely listed as inhibitors; 5.9% of 310,000 active; also: potency is read from the fitted curve at half-maximal effect; % is scaled to controls: 0 for no effect and ±100 for the full control effect
#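 Parasite viability was followed by luminescence of a genomically integrated firefly luciferase. Cultures held 0.1% parasitemia at 2% hematocrit (final), incubated under 5% CO2 at 37 C.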
# CHX counter: counter-screen for Shiga toxin inhibitors: cycloheximide protein synthesis inhibition; 12% of 300,000 active; max response, %; cell reporter, cycloheximide protein synthesis inhibition counterscreen; AID 2314; in the data active = max response mostly above about 13%, no sharp cut-off; inactive = mostly below about 14%; also: read at 38.3 µM for the half of the compounds with a filed dose; 0% is about no effect
# LASV entry inh: inhibitors of Lassa virus binding or cell entry; 1.2% of 300,000 active; AID 540256; Lassa virus pseudotype entry inhibition, cell reporter; Potency, µM (series often up to 37.9 µM), for inactives: at the top dose activity change, negative = inhibition, usual class: inhibitors; calls by dose curve; tested in HEK293 cells; also: potency is read from the fitted curve at half-maximal effect; % is scaled to controls: 0 for no effect and ±100 for the full control effect; nearly all actives have a fitted effect of over 50% in size
# * hit, by the source's call; ? = inconclusive; . = no result shown; ! = repeats disagree; [ ] = dose if it differs, or a comment. Unless noted, calls follow the shape of the dose curve; as a rule, active = well fitted inhibition curve with a large enough effect; inconclusive = small, poorly fitted or top-dose-only effect, or another doubt; inactive = no such curve, though single readings can be large or run the other way.
SMILES,Pf growth 96h,Shiga inhibitor,MARV entry inh,Pf growth 48h,CHX counter,LASV entry inh
Cc1nc2cc(C(F)(F)F)ccc2n1C1CCN(CC(=O)NC(C)(C)C)CC1,1%,-12,?,9.3µM*,-2,14%
CC(C)OCCCNC(=O)CN1C(=O)CC(C)(C)S(=O)(=O)c2ccccc21,?,19,.,.,-4,.
COc1ccc(CNS(=O)(=O)c2c(C(=O)N3CCCCCC3)c(C)n(C)c2C)cc1,3.3µM*,-3,13%[46.1 µM],-15%,-3,29%[46.1 µM]
COc1ccc(CNCc2ccc(C(F)(F)F)cc2)cc1OC,?,-5,0%,14%,-3,1%
COc1ccc(NC(=O)CNC(=O)c2ccco2)cc1,?,73*,24%,41%,51*,?
CCCCCCN(C(=O)CCCCCN1C(=O)NC(c2ccc(C3CCCCC3)cc2)C(C(=O)OCc2ccccc2)=C1C)C(C(=O)NCCCC)c1ccc(OCC(=O)OC)c(C(=O)OC)c1 (stereo unspecified),2.1µM*,14,.,2.9µM*,-3,.
Cc1ccc(N=c2c([N+](=O)[O-])nn(-c3ccc(Cl)cc3)n2O)cc1C,0.83µM*,26,10%[46.1 µM],12µM*,18,16%
CCN(Cc1nc2ccccc2c(=O)[nH]1)C(=O)c1cccc(S(=O)(=O)N2CCc3ccccc32)c1,?,.,.,10µM*,.,.
O=C(NCCc1c[nH]c2ccccc12)c1cc(S(=O)(=O)N2CCCCC2)ccc1N1CCOCC1,66%,16,-26%,7.4µM*,11,-12%
Cc1cc2cc(NC(=O)c3ccco3)ccc2[nH]1,17%[5.75 µM],137*,?,131%,61*,0%
O=C(N/N=C/c1cccc2ccccc12)c1ccc(CN2CCOCC2)cc1,?,30,-12%[46.1 µM],?,19,5%[46.1 µM]
CCCn1nc2cc(C(=O)NCC34CC5CC(CC(C5)C3)C4)ccc2c1OCC,?,10,.,12µM*,3,.
CC1(C)CC(=O)C(C=NCC2CCN(C(=O)Cc3ccccc3)CC2)=C(O)C1,-21%,-10,6%[46.1 µM],-20%,-1,8%
CCC(C)c1ccc(NC(=O)Nc2cccnc2)cc1 (stereo unspecified),6%,76*,.,?,80*,.
COc1ccc(CN(C)C(=O)c2cc(S(=O)(=O)Nc3ccccc3F)ccc2C)c(OC)c1,?,2,-12%,8%,5,?
O=C(NN1C(=O)c2ccccc2NC1c1ccoc1)c1ccc([N+](=O)[O-])cc1 (stereo unspecified),?,19,.,28%,-5,.
COc1cc(/C=N/NC(=O)c2ccccn2)cc2c1OCO2,2%,107*,10%[46.1 µM],167%,57*,4%
CC(=O)c1ccc(NC(=O)C(C)N2CCN(C/C=C/c3ccccc3)CC2)cc1 (stereo unspecified),?,-18,-14%[14.2 µM],?,-3,19%
COc1ccc(-c2cc(C(=O)NC(C)C)no2)cc1,62%,58*,?,.,27,-17%
CC(C)c1ccc(S(=O)(=O)/N=C2\C=C(NS(=O)(=O)c3ccccc3)C(=O)c3ccccc32)cc1,4%,-3,9%[46.1 µM],-30%,7,26%[46.1 µM]
Cc1ccc(NC(=O)CCl)c(C)c1,10µM*,2,?,1.9µM*,3,?
COC(=O)CNC(=O)c1cn(-c2ccc(C)c(C)c2)c(=O)c2ccccc12,32%,5,.,?,-4,.
NC1=NC(=O)/C(=C/c2ccccc2OCC(=O)Nc2ccc(F)cc2)S1,.,.,-14%[46.1 µM],.,.,18%[46.1 µM]
Cc1nc2cc(C(F)(F)F)ccc2n1C1CCN(Cc2nnnn2Cc2cccs2)CC1,-89%,23,-15%,9.3µM*,-3,7%
CCOc1c(Br)cc(CNc2ccc3c(c2)OCCO3)cc1OC,0.83µM*,97*,?,.,49*,-7%
SMILES,Pf growth 96h,Shiga inhibitor,MARV entry inh,Pf growth 48h,CHX counter,LASV entry inh
COc1ccc(C(=O)C[n+]2cc(-c3ccc(OC)cc3)n3c2CCCC3)cc1,1.5µM*,-1,?,1.2µM*,1,-16%[46.1 µM]
CCc1noc(C)c1C(=O)Nc1ccc(C(F)(F)F)cc1,37%,-17,.,-1%,-4,.
C[C@@]12C(=O)N(c3cccc(F)c3)C(=O)N1[C@H](c1ccc(F)cc1)[C@@H]1C(=O)N(C3CCCCC3)C(=O)[C@@H]12,-16%,-6,.,?,-2,.
CS(=O)(=O)c1ccc(-c2nnc(NC(=O)c3ccc(S(=O)(=O)N4CCCC4)cc3)o2)cc1,7.4µM*,.,13%,13µM*,.,?
CCOc1ccccc1-c1nc(-c2ccc(NC(=O)Cc3ccc(OC)cc3)cc2)no1,?,-4,?,?,-5,-30%
CCC(=O)N(CCC(c1ccccc1)c1ccc2c(c1)OCO2)Cc1ccc(OC(C)C)cc1 (stereo unspecified),.,.,-10%[46.1 µM],.,.,?
